{"source": "PubChem BioAssay (NCI)", "note": "About 83,000 compounds went through this panel and 20% of them were active in at least one assay; those are over-represented in the sample as a whole.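 Single-dose data. Exposure time 48 hours. Values below 10 considered active.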 Activity calls are given as the source filed them.", "data": [{"tested_on": "LOX IMVI melanoma", "assay": "NCI-60 one-dose screen, 48 h (100 = growth as untreated, 0 = no growth, -100 = all killed)", "conditions": "10 µM unless noted", "values": [{"smiles": "Clc1ccc2[nH]c3c(NCCCN4CCOCC4)ncnc3c2c1", "growth": "64.5% (inactive)"}, {"smiles": "Cc1cc(C(c2ccccc2)c2ccccc2)ccc1NS(=O)(=O)c1ccccc1", "growth": "87.7% (inactive)"}, {"smiles": "COc1cc(NC(=O)c2cccc(-c3cc(=O)c4c(O)c(OC)c(OC)cc4o3)c2)cc(OC)c1OC", "growth": "33% (inactive)"}, {"smiles": "Cc1ccc(S(=O)(=O)N(CC[C@@H]2C[C@H]2c2cc3ccccc3o2)C(=O)NC2CCCCC2)cc1", "growth": "90.5% (inactive)"}, {"smiles": "CC(C)CCC[C@@H](C)[C@H]1CCC2C3=CCC4C(=O)C=CC(=O)C4C3CC[C@@]21C", "note": "(some centres undefined)", "growth": "-43.4% (active)"}, {"smiles": "Cc1ccc(/C=C(\\C#N)n2nnc3cc(Cl)c(Cl)cc32)cc1", "growth": "-13.4% (active)"}, {"smiles": "COc1cc(C2C=C(c3cccc(NC(C)=O)c3)Nc3ncnn32)cc(OC)c1OC", "note": "(centres undefined)", "growth": "42.1% (inactive)"}, {"smiles": "CC(=[N-])N1CCC[C@@H](Nc2c3ccccc3nc3ccccc23)C1.[Cl][Pt].[NH-]CCC[NH-]", "growth": "27.9% (inactive)"}, {"smiles": "O=C(/C=C/C12c3ccccc3C(c3ccccc31)C1C(=O)NC(=O)C12)c1ccccc1", "note": "(centres undefined)", "growth": "2.81% (active)"}, {"smiles": "COc1cc2ccccc2cc1C(=O)NC(=S)Nc1ccc(-c2nc3ccccc3[nH]2)cc1", "growth": "60.5% (inactive)"}]}, {"tested_on": "SK-MEL-28 melanoma", "assay": "NCI-60 one-dose screen, 48 h (100 = growth as untreated, 0 = no growth, -100 = all killed)", "conditions": "10 µM unless noted", "values": [{"smiles": "CN(C)CCN1C(=O)c2cccc3c(-c4ccc(-c5nc6c7ccccc7c7ccccc7c6[nH]5)cc4)ccc(c23)C1=O", "growth": "114% (inactive)"}, {"smiles": "O=C(Nc1ccc(N2CCCCC2)c(Cl)c1)c1ccc(Br)o1", "growth": "39.6% (inactive)"}, {"smiles": "COc1ccc(OC)c(Nc2nc3nonc3nc2Nc2cccc(Br)c2)c1", "growth": "30.2% (inactive)"}, {"smiles": "O=C(NCCN1CCC(O)CC1)c1cc2c(o1)C(=O)c1ccccc1C2=O", "growth": "-74.3% (active)"}, {"smiles": "COc1cc(/C=C/C(=O)c2cccc(-n3cc(-c4ccccc4)[nH]c3=O)c2)cc(OC)c1OC", "growth": "-48.4% (active)"}, {"smiles": "Fc1ccc(Nc2nc(Nc3ccc(-c4nc5ccccc5[nH]4)cc3)c3cn[nH]c3n2)cc1", "growth": "51.7% (inactive)"}, {"smiles": "COc1ccc(-c2nc3sc4c(c3c(=O)[nH]2)CCCC4)c2ccccc12", "growth": "-5.17% (active)"}, {"smiles": "O=[N+]([O-])c1ccccc1C(O)Cc1ccc2ccccc2n1", "note": "(centres undefined)", "growth": "92.9% (inactive)"}, {"smiles": "N#Cc1c(NC(=O)c2ccccc2I)sc2c1CCCC2", "growth": "64.1% (inactive)"}, {"smiles": "NC(=O)c1c(NC(=O)c2ccc(C(F)(F)F)cc2Cl)sc2c1CCC(=O)C2", "growth": "-67.2% (active)"}, {"smiles": "COc1cc(CNC(=O)/C=C/C=C/c2ccc3c(c2)OCO3)ccc1OCc1cn(-c2ccc(Cl)c(Cl)c2)nn1", "growth": "6.52% (active)"}, {"smiles": "CSc1ccc(Cl)c(C(=O)Nc2sccc2C(N)=O)c1", "growth": "102% (inactive)"}, {"smiles": "COc1cc(-c2cccc([N+](=O)[O-])c2)c(-c2nc(-c3ccccc3)c(-c3ccccc3)n2C2CC2)cc1OC", "growth": "87.2% (inactive)"}, {"smiles": "O=C(/C=C/C12c3ccccc3C(c3ccccc31)C1C(=O)NC(=O)C12)c1ccc(Cl)cc1", "note": "(centres undefined)", "growth": "-32.1% (active)"}, {"smiles": "O=S(=O)(Nc1ccsc1-c1nc(-c2ccccc2)no1)c1cc(Cl)cc(Cl)c1", "growth": "88.2% (inactive)"}, {"smiles": "C[C@H]1[C@H]2C3=CC[C@@H]4[C@@]5(C)C/C(=C/c6ccncc6)C(=O)C(C)(C)[C@@H]5CC[C@@]4(C)[C@]3(C)CC[C@@]2(C(=O)N2CCN(C)CC2)CC[C@@H]1C", "growth": "101% (inactive)"}, {"smiles": "C=C1C(=O)O[C@H]2[C@H]1CC/C(C(=O)NCCCCCCCCNC(=O)/C1=C/CC[C@@]3(C)O[C@H]3[C@H]3OC(=O)C(=C)[C@@H]3CC1)=C\\CC[C@@]1(C)O[C@@H]21", "growth": "42.3% (inactive)"}, {"smiles": "CC(C)OC(=O)NNC(=O)c1ccncc1", "growth": "110% (inactive)"}, {"smiles": "COc1cc2c(=O)n(CCCn3ccnc3)c3c4cc5c(cc4ccc3c2cc1OC)OCO5", "growth": "40.1% (inactive)"}, {"smiles": "COc1cc(/C=C/c2nc(Nc3ccc(S(=O)(=O)Nc4cc(C)on4)cc3)c3ccccc3n2)ccc1O", "growth": "74% (inactive)"}, {"smiles": "C[C@@H]1CC[C@@H]2[C@@H]1[C@H](OC(=O)/C=C/c1ccccc1)[C@]1(CCCOCCOCCOCCOC(=O)CCCC[C@@H]3SC[C@@H]4NC(=O)N[C@@H]43)C[C@@H](OC(=O)CO)[C@@]2(C)O1", "growth": "108% (inactive)"}, {"smiles": "O=C(CCCCCCCn1cc(-c2cccnc2)nn1)Nc1ccccc1-c1ccccc1", "growth": "71% (inactive)"}, {"smiles": "O=C(NCc1cn(Cc2cccc(Oc3ccccc3)c2)nn1)c1cccnc1NCc1ccc(Cl)cc1", "growth": "29.5% (inactive)"}, {"smiles": "CCOC(=O)c1c(C)nc2c(c1N)/C(=C/c1ccc(OC)cc1)C(=O)N2Cc1ccc(F)cc1", "growth": "-39.9% (active)"}, {"smiles": "O=C(O)c1ccc(CO)o1", "growth": "103% (inactive)"}, {"smiles": "CN(C)CN1CCN(c2ccc3nc(-c4ccc5nc(-c6ccc(C(F)(F)F)cc6)[nH]c5c4)[nH]c3c2)CC1", "growth": "42.7% (inactive)"}, {"smiles": "COc1ccc(-c2nc3ccccn3c2/C=C/C(=O)c2cc(OC)c(OC)c(OC)c2)cc1", "growth": "41.1% (inactive)"}, {"smiles": "Cc1nc(Nc2ccc(S(=O)(=O)Nc3cc(C)on3)cc2)c2ccccc2n1", "growth": "110% (inactive)"}, {"smiles": "C#C[C@]1(O)CC[C@H]2[C@@H]3CC=C4c5sc(N=C(N)N)nc5CC[C@]4(C)[C@H]3CC[C@@]21C", "growth": "-68.8% (active)"}, {"smiles": "Clc1ccc2[nH]c3c(NCCCN4CCOCC4)ncnc3c2c1", "growth": "91.2% (inactive)"}, {"smiles": "Cc1cc(C(c2ccccc2)c2ccccc2)ccc1NS(=O)(=O)c1ccccc1", "growth": "112% (inactive)"}, {"smiles": "COc1cc(NC(=O)c2cccc(-c3cc(=O)c4c(O)c(OC)c(OC)cc4o3)c2)cc(OC)c1OC", "growth": "77.4% (inactive)"}, {"smiles": "Cc1ccc(S(=O)(=O)N(CC[C@@H]2C[C@H]2c2cc3ccccc3o2)C(=O)NC2CCCCC2)cc1", "growth": "95.7% (inactive)"}, {"smiles": "CC(C)CCC[C@@H](C)[C@H]1CCC2C3=CCC4C(=O)C=CC(=O)C4C3CC[C@@]21C", "note": "(some centres undefined)", "growth": "41.9% (inactive)"}, {"smiles": "Cc1ccc(/C=C(\\C#N)n2nnc3cc(Cl)c(Cl)cc32)cc1", "growth": "41.3% (inactive)"}, {"smiles": "COc1cc(C2C=C(c3cccc(NC(C)=O)c3)Nc3ncnn32)cc(OC)c1OC", "note": "(centres undefined)", "growth": "51.5% (inactive)"}, {"smiles": "CC(=[N-])N1CCC[C@@H](Nc2c3ccccc3nc3ccccc23)C1.[Cl][Pt].[NH-]CCC[NH-]", "growth": "2.14% (active)"}, {"smiles": "O=C(/C=C/C12c3ccccc3C(c3ccccc31)C1C(=O)NC(=O)C12)c1ccccc1", "note": "(centres undefined)", "growth": "44.7% (inactive)"}, {"smiles": "COc1cc2ccccc2cc1C(=O)NC(=S)Nc1ccc(-c2nc3ccccc3[nH]2)cc1", "growth": "90.1% (inactive)"}]}]}
